hgDAF12 agonist: H. glycines DAF-12 receptor agonists, primary screen, cell-based, luminescence, HEK293, GAL4 fusion, UAS-luciferase. HEK293 GAL4-hgDAF12 UAS-luciferase reporter, agonist luminescence; normalized to butyrate control. activation, % at 6.8 µM. 1.8% of 370,000 active;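 active = activation above a cutoff set at the mean of all screened compounds plus 3 SD, cut at about 10% in these data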;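 note: 0% = DMSO wells and 100% = sodium butyrate wells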
ssDAF12 agonist: S. stercoralis DAF-12 nuclear receptor activators, primary screen, cell-based, luminescence, HEK293, GRIP1 co-expression, lit1-tk-luc; Nuclear hormone receptor DAF-12 (Strongyloides stercoralis); HEK293 ssDAF-12/GRIP1 lit1-tk-luc reporter; % of 3 µM dafachronic acid response; activation, % at 6.8 µM; 1% of 370,000 active; AID 652126, 2013;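 active = activation above the mean over all tested compounds plus 3 SD, cut at about 0.9% in these data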;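 note: 0% = DMSO-only wells and 100% = 3 µM delta7-dafachronic acid wells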
hcDAF-12 act: H. contortus DAF-12 nuclear receptor activators, primary screen, cell-based, luminescence, HEK293, lit1-tk-luc reporter; HEK293 hcDAF-12 lit1-tk-luc reporter; 0% DMSO, 100% Δ7-dafachronic acid; activation, % at 6.8 µM; 1.4% of 370,000 active; AID 652067, 2013;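 active = activation above the mean of all tested compounds plus 3 SD, cut at about 5.5% in these data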;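 note: 100% = response to 3 µM Δ7-dafachronic acid high control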
PolyA inhibitor: polyadenylation inhibitors in yeast reporter cells, primary screen, luminescence, S. cerevisiae; S. cerevisiae SKY197-pL101 polyadenylation reporter, beta-gal luminescence; efflux-impaired pdr1/pdr3 knockout yeast; score 100 = 6 SD above DMSO; activity score, % at 12 µM; 0.02% of 300,000 active; AID 1875, 2009;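 active = lowest replicate activity score at least 50, where 100 means six control SD above control mean; inconclusive = lowest score under 50 but half or more replicates reach 50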;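 note: yeast exposed to compound for 9 h at 30 °C; higher score means more reporter readthrough which indicates perturbed polyadenylation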
DAX1 inh-1: DAX1 (NR0B1) inhibitors on StAR promoter, primary screen, cell-based, luminescence, SF-1 (NR5A1), full-length DAX-1 | HEK293T StAR-luciferase reporter, SF-1/DAX-1 repression relief | 1.1% of 370,000 active | inhibition, % at 6.8 µM;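 active = inhibition above the mean over all tested compounds plus 3 SD, cut at about 3.6% in these data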;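 note: 0% = DAX-1 cells with DMSO and 100% = cells lacking DAX-1 with DMSO; higher inhibition means more luminescence from relief of DAX-1 repression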
DAX1 inh-2: DAX1 (NR0B1) inhibitors, primary screen, cell-based, HEK293, Gal4-DAX1, luciferase luminescence. HEK293 Gal4-DAX1 luciferase reporter. 0.99% of 340,000 active. inhibition, % at 6.75 µM;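 active = inhibition above the mean over all tested compounds plus 3 SD, cut at about 4.2% in these data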;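 note: 0% = DAX1-transfected cells with DMSO and 100% = empty-vector control cells with DMSO; inhibition shows as a rise in luminescence from relieved DAX1 repression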
LXR ag: LXR agonists, Gal4 luciferase reporter, confirmation, counter-screen for hcDAF-12 agonist project, cell-based, luminescence, HEK293, H. contortus campaign; shares compounds with hcDAF-12 act; HEK293 Gal4-LXR tk-luc reporter, 24 h; normalized: DMSO 0%, positive control 100%; activation, % at 6.8 µM; 3,400 tested, under 10 active;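 active = mean percent activation of the reporter above a cutoff set as the average over tested compounds plus their standard deviation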
Target sequence (P55055 whole entry, looked up, the tested form may be a part): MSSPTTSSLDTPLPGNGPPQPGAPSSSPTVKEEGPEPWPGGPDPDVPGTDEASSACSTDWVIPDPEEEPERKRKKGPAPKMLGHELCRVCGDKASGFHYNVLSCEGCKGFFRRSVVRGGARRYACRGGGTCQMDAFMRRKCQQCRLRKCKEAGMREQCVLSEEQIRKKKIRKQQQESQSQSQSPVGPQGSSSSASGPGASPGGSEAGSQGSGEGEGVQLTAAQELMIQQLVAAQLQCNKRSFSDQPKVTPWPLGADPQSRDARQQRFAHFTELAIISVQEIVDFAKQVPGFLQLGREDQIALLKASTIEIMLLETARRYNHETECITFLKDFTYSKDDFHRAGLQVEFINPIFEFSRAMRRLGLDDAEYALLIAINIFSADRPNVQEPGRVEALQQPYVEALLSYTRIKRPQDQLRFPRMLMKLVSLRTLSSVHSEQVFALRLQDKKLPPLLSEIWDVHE
hcDAF12 ag: H. contortus DAF-12 receptor agonists, confirmation, cell-based, luminescence, HEK293, lit1-tk-luc, triplicate; shares compounds with hcDAF-12 act; HEK293 hcDAF-12 lit1-tk-luc reporter; % of Δ7-dafachronic acid response; activation, % at 6.8 µM; 61% of 3,400 active; AID 743032, 2013;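 active = mean activation across triplicate tests above the threshold derived from the earlier primary screen, cut at about 5.5% in these data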;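 note: 0% = DMSO only wells and 100% = 3 µM Δ7-dafachronic acid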
* hit, by the source's call. Sampled rows, rich in hits. Any-hit rate of the full collection: about 4.1%.

Screening Cc1ccccc1-c1cnc(C(O)c2ccc(Cl)c(F)c2)[nH]1 (centres undefined) returned hgDAF12 agonist -1, ssDAF12 agonist -1, hcDAF-12 act -2 and DAX1 inh-1 0.
Cc1ccc(-n2nnc(-c3cc4ccccc4n3C)n2)cc1 was read as hgDAF12 agonist 3, ssDAF12 agonist 1.0*, hcDAF-12 act 9.7*, PolyA inhibitor 4, DAX1 inh-1 1, DAX1 inh-2 2, LXR ag 1 and hcDAF12 ag 13*.
For C=CCN1[C@@H](CC(C)C)COc2cc(N3CCSCC3)ccc2S1(=O)=O the results were hgDAF12 agonist -2, ssDAF12 agonist -1, hcDAF-12 act 3 and DAX1 inh-1 -1.
`Clc1ccc(-c2nc3c4ccccc4ccn3c2CC2CCCCC2)cc1` gave hgDAF12 agonist 6, ssDAF12 agonist 1.6*, hcDAF-12 act 6.7*, DAX1 inh-1 1, LXR ag 0 and hcDAF12 ag 6.7*.
`Cn1ccc(NC(=O)c2ccc(Cl)cc2)n1` gave hgDAF12 agonist 7, ssDAF12 agonist -1, hcDAF-12 act 0, DAX1 inh-1 3 and DAX1 inh-2 0.
Screening C=CCN(CC#Cc1ccccc1)Cc1ccc2c(c1)OCO2 returned hgDAF12 agonist -1, ssDAF12 agonist -1, hcDAF-12 act -1 and DAX1 inh-1 -1.
Screening Cc1cc(C)n2ncc(C(=O)Nc3ccc4c(c3)CCC4)c2n1 returned hgDAF12 agonist 6, ssDAF12 agonist 1, hcDAF-12 act 6.8*, LXR ag 0 and hcDAF12 ag 6.2*.
For COc1cccc(NC(=O)c2cc3ccccc3oc2=O)c1 the results were hgDAF12 agonist 13*, ssDAF12 agonist 0, hcDAF-12 act 7.2*, PolyA inhibitor 19, DAX1 inh-1 3, DAX1 inh-2 3, LXR ag 1 and hcDAF12 ag 8.7*.
COC(=O)C12C=C3CC(C)=C3C(=O)N1Cc1[nH]c3ccccc3c1C2 (centres undefined) was read as hgDAF12 agonist 2, ssDAF12 agonist 0, hcDAF-12 act 8.1*, DAX1 inh-1 0, LXR ag 0 and hcDAF12 ag 5.9*.
For COc1ccc(S(=O)(=O)Nc2noc3ccccc23)cc1 the results were hgDAF12 agonist 1, ssDAF12 agonist 0, hcDAF-12 act 1, PolyA inhibitor 3, DAX1 inh-1 -1 and DAX1 inh-2 1.
Screening Cc1ccc(NC(=O)c2ccc(NCCN)c([N+](=O)[O-])c2)cc1 returned hgDAF12 agonist 2, ssDAF12 agonist 0, hcDAF-12 act 7.1*, PolyA inhibitor 1, DAX1 inh-1 1, DAX1 inh-2 -1, LXR ag 0 and hcDAF12 ag 3.
CCOC(=O)[C@]12CCCC=C1N(Cc1ccc(OC)cc1)C(=O)[C@@H]2CC(=O)NCC12CC3CC(CC(C3)C1)C2 was read as hgDAF12 agonist 0, ssDAF12 agonist -1, hcDAF-12 act -3 and DAX1 inh-1 -2.
`Cc1cccc(N2CN=c3s/c(=C\c4ccccn4)c(=O)n3C2)c1` gave hgDAF12 agonist 0, ssDAF12 agonist 1, hcDAF-12 act 10*, PolyA inhibitor -8, DAX1 inh-1 0, DAX1 inh-2 1, LXR ag 0 and hcDAF12 ag 0.
Screening CC(C)CNc1ncnc2c1ncn2[C@H]1CN(Cc2ccc(-c3ccccc3)cc2)C[C@@H](CO)O1 returned hgDAF12 agonist -7, ssDAF12 agonist -2, hcDAF-12 act -4 and DAX1 inh-1 -4.
Screening Nc1c2c(nc3cccc(Cl)c13)N(c1ccccc1)CC2 returned hgDAF12 agonist 0, ssDAF12 agonist 1.1*, hcDAF-12 act 7.2*, PolyA inhibitor -8, DAX1 inh-1 0, DAX1 inh-2 1, LXR ag 0 and hcDAF12 ag 7.4*.
`COC(=O)C(C)Oc1ccc2cc(-c3ccccc3)c(=O)oc2c1` (centres undefined) gave hgDAF12 agonist 0, ssDAF12 agonist -1, hcDAF-12 act 1, PolyA inhibitor -15, DAX1 inh-1 0 and DAX1 inh-2 0.
For CC(C)OP(=O)(O)C(C)NC(=O)OCc1ccccc1 (centres undefined) the results were hgDAF12 agonist -3, ssDAF12 agonist -1, hcDAF-12 act -1 and DAX1 inh-1 0.
`COc1ccc(NCc2cc3cc(OC)ccc3[nH]c2=O)cc1` gave hgDAF12 agonist 0, ssDAF12 agonist -1, hcDAF-12 act 1, PolyA inhibitor 0, DAX1 inh-1 0 and DAX1 inh-2 0.
`C=CCNc1cccc2c1S(=O)(=O)N[C@@H](Cc1ccccc1)CO2` gave hgDAF12 agonist 2, ssDAF12 agonist -2, hcDAF-12 act 1 and DAX1 inh-1 -2.
CCOC(=O)N(C)[C@H]1C[C@H]2c3[nH]c4c(-c5cccc(C)c5)cccc4c3CCN2C[C@H]1[C@H](C)O was read as hgDAF12 agonist -2, ssDAF12 agonist -2, hcDAF-12 act -3 and DAX1 inh-1 -2.

High-throughput results: PubChem, several laboratories
